This is one part of a sample in which hits are shown more often than they occur.
Pf Dd2 inh – qHTS Primary assay for Inhibitors of Plasmodium falciparum Dd2 growth in vitro; hit rate 4.3% among 120,000; P. falciparum Dd2 growth, SYBR Green, 72 h; Potency, µM (series often up to 28.9 µM), for the others: at the top dose activity, negative = inhibition, usual class: inhibitors; active means well fitted inhibition curve with a large enough effect;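 further: plate controls were DMSO vehicle for no effect and reference drug for full effect; nearly all actives have a fitted effect of over 65% in size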
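Readout: SYBR Green fluorescence, 485 nm excitation, 535 nm emission, after ~16 h lysis at 37C. Before that, Dd2-infected red cells (2.5% hematocrit) grew 72 h with compound, 29 uM top final concentration.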
* marks the source's active call; other numbers are inactive results; i = inactive; [ ] = remark or other dose. Potency means the concentration at half of the fitted maximal effect.

SMILES	Pf Dd2 inh
COc1ccc(OC)c2nc(-c3cccc(Cl)c3)c(CN3CCC(O)CC3)cc12	i
Cc1ncc2n1C(=O)N(C1CCN(C(=O)Nc3ccccc3)CC1)C2	-23%[44.1 µM]
O=C(NC1CCCCC1)c1cc(Nc2ccccc2)nc2ccccc12	2%
Cc1ccc(CNc2nc3ccccc3c3nc(-c4cccc(C)c4)nn23)cc1	8%
CC1CCN(S(=O)(=O)c2ccc3c(c2)oc(=O)n3CC(=O)NCc2ccc(F)cc2)CC1	5.6µM*
CCOCc1cc(CN2CCN(c3ccccc3OC)CC2)c(O)c2ncccc12	2µM*
O=C(N[C@@H]1CN(Cc2ccc(F)cc2Cl)C[C@H]1CO)C1CCC1	8.9µM*
O=C(Nc1nc2n(n1)C(c1ccc(F)cc1)C=C(c1ccccc1)N2)c1ccco1 (configuration not stated)	10µM*
CC1=C[C@@H](CNC(=O)CCC(=O)O)[C@H](C(C)C)C[C@H]1Cc1nc2ccc(C)cc2[nH]1	3%[44.1 µM]
CC(=O)NC1(C)CCN(Cc2ccc(-c3ccccc3Oc3ccccc3)cc2)C1 (configuration not stated)	7.1µM*
Cn1nc(C2CCN(C(=O)COc3ccc(F)cc3)CC2)c2c1CCOC2	i[5.79 µM]
Cc1ccc(NC(=O)N(Cc2ccc3c(c2)OCO3)C2CCN(Cc3ccccc3)CC2)cc1Cl	10µM*
COc1ccccc1NC(=O)Cn1c(C)ccc(NC(=O)Nc2ccc(C)cc2)c1=O	i
O=C(c1cc2c(Cl)nc3ccccc3c2s1)N1CCCCC1	12%
O=C(Cc1ccccc1F)N1CCC(c2nc3c(nnn3Cc3ccc(F)cc3)c(=O)[nH]2)CC1	-17%
COc1ccc(OC)c(CCNC(=O)c2csc3c2CCCCC3)c1	5%
CC[C@H]1CN(C(=O)NC(C)C)CC[C@H]1CC(=O)NC1CC1	-6%[44.1 µM]
O=C(NCc1ccc(F)cc1)c1cc(-c2cnccc2Cl)c2cccn2n1	8.9µM*
CC(C(N)=O)N1CCC(n2nccc2NC(=O)c2ccc3c(c2)OCO3)CC1 (configuration not stated)	4%
OCC1(CCCc2ccccc2)CCN(Cc2ccc(-n3cccn3)cc2)CC1	4.5µM*
CCCc1cc(C(=O)N(C)CCOc2ccccc2CC)n(C)n1	-25%
Cc1nn(C)c(C)c1CN(Cc1cnc(N2CCCCC2)nc1)C1CC1	-26%
Cc1ccc(-c2cc(C(=O)N3CCC(Cc4nncn4CC4CC4)CC3)c3ccccc3n2)cc1C	2.8µM*
CC(Oc1ccc2ccccc2c1)C(=O)N1CCCOCC1 (configuration not stated)	-15%
O=C(NC1CCN(c2cc(-c3cccs3)[nH]n2)C1)c1cccc2[nH]ccc12 (configuration not stated)	i
SMILES	Pf Dd2 inh
CCc1ccc(N2C(=O)CSC23C(=O)N(Cc2ccc(C)cc2)c2ccccc23)cc1 (configuration not stated)	-21%
COc1cc2c(cc1OC1CCCC1)NC(=O)C21CCN(c2ncc(F)cn2)CC1	i
COc1cc(CNCCc2ccc(Cl)cc2)ccc1OCC(O)CN1CCOCC1 (configuration not stated)	11µM*
CCc1ccccc1N(C)C(=O)c1cc2c(Cl)nc3ccc(C)cc3c2s1	95%[5.79 µM]
O=C(CN1C(=O)C2(SCC(=O)N2c2ccccc2)c2ccccc21)NCCc1ccccc1 (configuration not stated)	16%
Cc1ccc(-n2ncc(C(=O)NCc3ccc4c(c3)OCO4)c2C2CCN(C(=O)OC(C)(C)C)CC2)cc1C	-13%
CC(C)N1CCN(C(=O)[C@@]23CCCC[C@H]2N(C)C(=O)CC3)CC1	4%
COc1ccc(-c2cc(C(=O)NCC(C)C)c3c(C4CCCN4)nn(C)c3n2)cc1 (configuration not stated)	4µM*
CCC(=O)Nc1ccc2nc(SCc3ccccc3)sc2c1	-28%
CN(C)C(=O)N1CCCn2nc(CNC(=O)c3sccc3N)cc2C1	-12%
O=C1[C@H]2CN(Cc3ccc(Cl)cc3)C[C@H]2C(=O)N1Cc1ccc2c(c1)OCO2	-4%
COc1cccc(CN2C(=O)OC3(CCN(C(=O)c4cccc(C#N)c4)CC3)C2(C)c2cccnc2)c1 (configuration not stated)	i
CCOc1ccccc1N1CC(c2nc3ccccc3n2CCOc2ccc(C(C)(C)C)cc2)CC1=O (configuration not stated)	-24%
COc1cccc(-n2c(=O)c3c4c(sc3n(Cc3ccc(F)cc3Cl)c2=O)CCCC4)c1	13%
COc1cccc(CN2C(=O)C3(SCC(=O)N3c3ccc(C(C)C)cc3)c3ccccc32)c1 (configuration not stated)	-22%
N[C@H]1CN(C(=O)c2ccc(Cn3cnnn3)cc2)C[C@@H]1C1CC1	-9%
FC(F)(F)c1cccc(N2CCN(Cc3nnc(-c4ccccc4)o3)CC2)c1	16%
Cc1cccc(C(=O)N2CCCC(c3noc(COc4ccccc4)n3)C2)c1 (configuration not stated)	2%
